Laboratory results: publication PMC4336329 (PLoS ONE, 2015)
About 2,200 (0.71%) of roughly 310,000 compounds showed an effect of 50% or more. The effect is printed as a negative number. Only a selection was taken, and strong results are over-represented in it overall.

Biological target: human ether-à-go-go-related gene (hERG) potassium channel (human, UniProt Q12809)
Assay: primary screen, population patch clamp on CHO cells stably expressing hERG; higher = less effect of the substance

Chain of human ether-à-go-go-related gene (hERG) potassium channel (Q12809 whole entry, looked up): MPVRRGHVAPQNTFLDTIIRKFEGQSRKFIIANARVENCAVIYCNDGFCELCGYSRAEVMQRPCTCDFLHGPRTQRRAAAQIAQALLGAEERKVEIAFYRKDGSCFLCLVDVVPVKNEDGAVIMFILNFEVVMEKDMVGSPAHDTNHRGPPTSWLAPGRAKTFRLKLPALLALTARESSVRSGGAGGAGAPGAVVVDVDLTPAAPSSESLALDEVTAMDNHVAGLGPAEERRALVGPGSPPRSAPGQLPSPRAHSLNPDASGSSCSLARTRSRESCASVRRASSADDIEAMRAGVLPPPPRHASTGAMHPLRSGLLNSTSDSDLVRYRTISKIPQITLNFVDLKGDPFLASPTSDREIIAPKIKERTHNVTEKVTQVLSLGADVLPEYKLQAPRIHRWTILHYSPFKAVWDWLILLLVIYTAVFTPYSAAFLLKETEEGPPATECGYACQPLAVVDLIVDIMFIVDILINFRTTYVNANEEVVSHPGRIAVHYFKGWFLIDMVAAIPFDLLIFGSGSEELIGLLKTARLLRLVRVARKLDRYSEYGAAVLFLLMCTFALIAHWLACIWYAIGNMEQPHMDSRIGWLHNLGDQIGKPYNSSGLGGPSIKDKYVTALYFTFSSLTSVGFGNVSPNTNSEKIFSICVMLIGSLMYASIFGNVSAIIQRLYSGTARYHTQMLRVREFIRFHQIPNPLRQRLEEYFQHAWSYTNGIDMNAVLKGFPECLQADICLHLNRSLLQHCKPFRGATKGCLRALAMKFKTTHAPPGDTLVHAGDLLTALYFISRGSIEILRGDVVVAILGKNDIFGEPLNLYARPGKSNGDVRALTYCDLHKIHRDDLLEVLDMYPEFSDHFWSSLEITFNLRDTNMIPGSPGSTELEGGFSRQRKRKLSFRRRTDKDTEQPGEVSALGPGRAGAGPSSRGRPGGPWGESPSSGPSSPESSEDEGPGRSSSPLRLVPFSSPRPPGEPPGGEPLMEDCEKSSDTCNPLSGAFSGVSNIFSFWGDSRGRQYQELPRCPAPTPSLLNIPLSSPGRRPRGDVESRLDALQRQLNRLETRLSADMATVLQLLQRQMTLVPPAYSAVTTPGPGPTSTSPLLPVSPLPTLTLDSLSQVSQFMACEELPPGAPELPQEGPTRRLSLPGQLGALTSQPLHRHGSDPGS

| Structure (SMILES) | hERG current change (%, negative = inhibition) at 1uM |
| --- | --- |
| C=CCn1c(=N)c(C(=O)NCCCOC)cc2c(=O)n3cccc(C)c3nc21 | -64.2% |
| CCOc1ccc(N2CC(=O)N/C2=N\c2nc(C)cc(C)n2)cc1 | -2.01% |
| Cl.c1ccc2c(c1)N1CCCN=C1N2CCN1CCCCC1 | -26.2% |
| CCCCCn1cc(C(=O)C(=O)N2CCOCC2)c2ccccc21 | 7.53% |
| N=c1c(S(=O)(=O)c2ccc(Cl)cc2)cc2c(=O)n3ccccc3nc2n1Cc1ccco1 | 14% |
| COCCCNC(=O)c1cc2c(=O)n(C)c3ccccc3c2n1C | -8.02% |
| CCCCNC(=O)C1C2C=CC3(CN(Cc4ccc(C)cc4)C(=O)C13)O2 (centres unmarked) | 13.1% |
| COc1cc2c(cc1OC)CN(CC(=O)Nc1ccc(Cl)cc1Cl)CC2 | 2.03% |
| CN(CC1CCN(CCc2cccc(C(F)(F)F)c2)CC1)C(=O)c1ccc(F)cc1 | -60% |
| Cc1oc(-c2cccc(Cl)c2)nc1CN1CCC(C(=O)NC2CC2)CC1 | 14.6% |
| CCOC(=O)C(O)(CC(=O)Nc1ccc(Cl)cc1Cl)C(F)(F)F (centres unmarked) | 6.91% |
| Cc1cc(C)n(Cc2ccc(NC(=O)c3ccc(COc4ccccc4Br)cc3)cc2)n1 | -8.42% |
| Cc1ccc(-c2csc(NC(=O)c3ccc(F)cc3)c2C(=O)O)cc1 | 16% |
| CNC(=O)NC(=O)CSc1nnc(C(F)(F)F)n1C | 8.32% |
| Cc1cc(C)nc(SCC(=O)c2ccc(O)c(O)c2)n1 | 16% |
| Cc1[nH]c2ccccc2c1-c1ccc(Cl)nn1 | 13.8% |
| Cc1cccc([C@@H]2[C@@H]3C(=O)N(Cc4ccccc4)C(=O)[C@@H]3[C@]3(Cc4ccccc4)C(=O)N(c4cccc(F)c4)C(=O)N23)c1 | 9.13% |
| CCCN1Cc2cccc(C(=O)NCc3ccc(C)cc3)c2C1=O | -4.32% |
| CCCCCCn1c(CN2CCN(Cc3ccccc3)CC2)nc2c1c(=O)n(C)c(=O)n2C | -47.2% |
| CN1CCN(c2ccccc2NC(=O)c2cccc([N+](=O)[O-])c2)CC1 | -67.1% |
| N#Cc1ccc(C(=O)Nc2nc(-c3cccs3)c(C(=O)C(F)(F)F)s2)cc1 | -18.6% |
| CC(NC(=O)CSc1nc2ccccc2c(=O)n1CCCO)c1ccccc1 (centres unmarked) | -0.931% |

| Structure (SMILES) | hERG current change (%, negative = inhibition) at 1uM |
| --- | --- |
| O=C1NC(=O)C(CCc2ccncc2)(CCc2ccncc2)C(=O)N1CCc1ccccc1 | -23.1% |
| CCCN(CCC)C(=O)Nc1cc(Cl)ccc1OC | 14.4% |
| CCN(CC)C(=O)CC(c1ccc2c(c1)OCO2)c1c(O)cc(OC)cc1OC (centres unmarked) | 5.47% |
| CC(C(=O)N1CCN(c2ccc([N+](=O)[O-])cc2)CC1)N1C(=O)C2CC=CCC2C1=O (centres unmarked) | -50.2% |
| Cc1c(Cl)ccc(S(=O)(=O)NCCCn2ccnc2)c1Cl | 12.2% |
| COc1cccc(N2CCN(C(=O)Cn3c(=O)oc4ccccc43)CC2)c1 | 4.28% |
| O=C(Cn1c(=O)cnc2ccccc21)N1CCN(S(=O)(=O)c2ccccc2Br)CC1 | 36.9% |
| CN=C1c2c(-c3ccccc3)c3cc(OC)ccc3n2CCN1C.Cl | -31.6% |
| COc1ccc(CCN(C)Cc2ccc(OCc3ccccc3)c(OC)c2)cc1OC | -42.9% |
| O=C(CN1CCN(Cc2ccc3c(c2)OCO3)CC1)NCC(F)(F)F | 11.2% |
| CC(=O)N1CCN(CC(=O)Nc2ccc([N+](=O)[O-])cc2Br)CC1 | -60.4% |
| C=CCn1c(SCC(=O)N2CCc3ccccc3C2)nc2sc(CC)cc2c1=O | 10.8% |
| CCCNc1nc(C)cc(-c2cc(C(=O)Nc3ccccc3)on2)n1 | 6.25% |
| Cc1ccc(NC(=O)COc2ccccc2C(N)=O)cc1S(=O)(=O)N1CCCCCC1 | -0.137% |
| CCS(=O)(=O)NCc1cn2c(C)csc2n1 | 0.136% |
| O=C(CCCN1CCC(n2c(=O)[nH]c3ccccc32)CC1)c1ccc(F)cc1 | -80.8% |
| COC(=O)Oc1ccc(/C=N/NC(=O)CN(c2ccccc2Cl)S(C)(=O)=O)cc1OC | 9.16% |
| CCNC(=O)N1CCN(CCCC(c2ccc(F)cc2)c2ccc(F)cc2)CC1.Cl | -90.3% |
| O=C(COC(=O)CN1C(=O)c2ccccc2C1=O)Nc1cccc(F)c1 | 5.95% |
| O=C(c1ccc2c(c1)OCO2)C1CCCN(Cc2cc(F)ccc2-n2cccn2)C1 (centres unmarked) | -78.2% |
| CCOc1ccc(N=C2Sc3nc4ccc(C)cc4cc3CN2CCOC)cc1 | 16.5% |
| c1nc(Nc2ccc(N3CCOCC3)cc2)c2ccsc2n1 | 8.37% |
